Test results: PubChem BioAssay AID1345082 (National Center for Advancing Translational Sciences (NCATS), 2018)
About 4,000 (4.3%) of roughly 94,000 compounds were called active. About 29% were inconclusive and are not listed. Calls follow the shape of the dose curve; as a rule, active = well fitted inhibition curve with a large enough effect; inconclusive = small, poorly fitted or top-dose-only effect; inactive = no such curve, though single readings can be large or run the other way. The list comes from a sample in which actives are over-represented; it also holds similar structures and randomly drawn compounds. Entries that show only a call come without a potency.

assay: Cytotoxic Profiling in NIH 3T3 Cell Line of Diverse Libraries Using Quantitative High-Throughput Screening; conditions: NIH 3T3 viability, CellTiter-Glo ATP luminescence, 48-72 h; series mostly up to 96.7 µM; also: nearly all actives have a fitted effect of over 55% in size
In short: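 Viability of NIH 3T3 cells after 48 or 72 hr compound treatment at 37 °C was assessed by CellTiter-Glo, with luminescence imaged following a 10 min room-temperature step.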
Potency is read from the fitted curve at half-maximal effect.

Row | Compound | Potency
1 | COCCNC(=O)C1CCCN(Cc2cccc(-c3cccs3)c2)C1 (stereo unspecified) | inactive
2 | O=C(Cc1ccc(F)cc1)NC1CCN(c2cn[nH]c(=O)c2)CC1 | inactive
3 | CNC(=O)c1cn2c(n1)CN(C(C)=O)CC2 | inactive
4 | COc1cccc(CCC(=O)N2C[C@@H](Oc3ccccc3)C[C@@H]2C(=O)N2CCOCC2)c1 | inactive
5 | Cc1ccc(CN2CCNC(=O)C2CC(=O)NC2(CO)CCCC2)cc1 (stereo unspecified) | inactive
6 | c1ccc2sc(C3CCCN(Cc4cc5n(n4)CCNC5)C3)nc2c1 (stereo unspecified) | inactive
7 | Cc1ncnc(N2CCC(Oc3ccc4ccccc4c3)(C(=O)O)CC2)c1C | inactive
8 | COCCN1CCC(N2CCN(S(=O)(=O)c3ccccc3)CC2)C1=O (stereo unspecified) | inactive
9 | Cc1ccc(-c2ccc3nnc(CNC(=O)c4ccncc4)n3n2)cc1C | inactive
10 | CCOc1ccccc1NC(=O)Cn1c(N2CCOCC2)nc(CC)cc1=O | inactive
11 | O=C(Nc1ccc(Oc2ccccc2)cc1)O[C@@H]1CO[C@H]2[C@@H]1OC[C@@H]2NCC1CC1 | inactive
12 | O=C(NC1CCCC1)N1CCC(c2noc(-c3ccccc3)n2)C1 (stereo unspecified) | 39.8 µM (active)
13 | O=C(NCc1cccnc1)C1CCCN(c2cnn(Cc3ccccc3)c(=O)c2)C1 (stereo unspecified) | inactive
14 | COc1cccc(CN2CCN(C(=O)c3cnc4ccccn4c3=O)CC2=O)c1 | inactive
15 | COC(=O)c1ccc(CN2C(=O)[C@@H]3C[C@@H](O)CN3C3(CN(Cc4cccc(F)c4)C3)C2=O)cc1 | inactive
16 | Cc1cccc(CC(=O)N2C[C@@H](CO)[C@H](c3ccccn3)C2)c1 | inactive
17 | COc1ccccc1-c1ccc(C(=O)N2CCC(C(=O)NC3CC3)CC2)cc1 | inactive
18 | COCC(=O)NC[C@@H]1C=C(C)[C@H](CC(=O)Nc2ccccn2)C[C@H]1C(C)C | inactive
19 | COCCOc1cc(=O)n2c(c1C(=O)NCc1ccccc1)CCOCC2 | inactive
20 | O=C(NCC1CCN(c2cc(-c3ccc(Cl)cc3)[nH]n2)CC1)c1ccc2nc[nH]c2c1 | 35.5 µM (active)
21 | COCCOc1ccc(-c2noc([C@@H]3CCCN3Cc3cccnc3)n2)cn1 | inactive

Row | Compound | Potency
22 | COc1ccc(CNC(=O)CC[C@H]2CNC(=O)[C@@H]3[C@@H](CCN3C3CCOCC3)N2C)cc1 | inactive
23 | CC(C)c1ccc(N2C(=O)N[C@@H]3CCN(C(=O)c4ccc(C(C)(C)C)cc4)[C@@H]3C2=O)cc1 | 70.8 µM (active)
24 | COc1cc(NC(=O)Cn2nc3n(c2=O)CCCCC3)cc(OC)c1OC | inactive
25 | Cn1c(=O)[nH]cc(CC(=O)N2CCCC(c3cccc(C(=O)O)c3)C2)c1=O (stereo unspecified) | inactive
26 | N#Cc1ccc(CN2CCc3nc(C(=O)N4CCOCC4)oc3CC2)cc1 | inactive
27 | CC1(C)[C@H](Cc2cc(CC3CCCCC3)on2)C[C@@H]1NC(=O)C1CCC1 | 39.8 µM (active)
28 | COc1ccc(C(=O)Nc2cccc(-c3nnc4n3CCCC4)c2)cc1 | inactive
29 | O=C(Nc1cccc(Cl)c1)C1CN(c2ccccc2)C(=O)N1 (stereo unspecified) | inactive
30 | CN1C[C@@H](NC(=O)c2ccccc2)C[C@H]1c1nc(-c2ccccc2)no1 | inactive
31 | O=C(C[C@@H]1O[C@H](CNC(=O)C2CC2)[C@@H](O)[C@H]1O)NCCN1CCOCC1 | inactive
32 | O=C(c1ccccc1Cl)N1CC2(Cc3ccccc3NC2=O)C1 | inactive
33 | COCc1cc(C[C@@H]2CC[C@H](O)[C@@H](CN(C)C)O2)no1 | inactive
34 | Cc1ccc(-c2noc([C@@H]3Cc4nc[nH]c4CN3Cc3cccc(C#N)c3)n2)cc1 | 100 µM (active)
35 | Cc1nn(-c2ccc(C(C)(C)C)cc2)c(C)c1[C@@H]1C=C[C@@H](NC(=O)c2ccco2)C1 | 35.5 µM (active)
36 | Cc1cccc(-c2cc(C3CCN(S(=O)(=O)c4cccc(C#N)c4)CC3)[nH]n2)c1 | 5.01 µM (active)
37 | O=C(CCNc1cnc2cnccn12)NC1CCN(Cc2ccccc2)CC1 | inactive
38 | CNC(=O)[C@H]1C[C@H](Oc2cccnc2)CN1C(=O)c1ccccc1 | inactive
39 | CC(=O)c1ccc(NC(=O)N2CCc3c(nc(-c4ccc(F)cc4)[nH]c3=O)C2)cc1 | inactive
40 | O=C1NC[C@@H](CCC(=O)N2CCN(c3ccccn3)CC2)N2C[C@@H](NCc3ccccc3)C[C@@H]12 | inactive
41 | Cc1cccc(C(=O)N[C@@H]2CN(c3ncccn3)C[C@H]2CO)n1 | inactive
42 | COc1ccc(-c2noc(-c3nnn4c3COC(c3ccc(F)cc3)C4)n2)cc1 (stereo unspecified) | inactive

Row | Compound | Potency
43 | CN(CCO)CC1(O)CCCN(Cc2ccccc2F)C1=O (stereo unspecified) | inactive
44 | Clc1ccc(-c2nnc3n2CCN(Cc2cccc4ccccc24)C3)cc1 | inactive
45 | CC(C)N(C)Cc1nnnn1CC(=O)NCc1ccc2nonc2c1 | inactive
46 | CC(=O)Nc1ccc(NC(=O)Cn2nc3c(cc2=O)CCCCC3)cc1 | inactive
47 | COc1ccc(-c2cc(C(=O)NCC#N)c3cnn(C)c3n2)cc1 | 15.8 µM (active)
48 | Cn1cccc1C(=O)N1CCCC(c2nc(-c3ccccc3)no2)CCNC(=O)CC1 (stereo unspecified) | inactive
49 | Cc1cc(C(=O)N2CCn3nc(C(=O)Nc4ccccc4)cc3C2)cc(=O)[nH]1 | inactive
50 | O=C(Nc1ccsc1)N[C@H]1C[C@H]2C(=O)NC[C@@H](CCC(=O)N3CCC(O)CC3)N2C1 | inactive
51 | COc1ccc2nc3n(c2c1)[C@@H](CNC1CCCCC1)COC3 | 39.8 µM (active)
52 | CCC(CC)C(=O)NC1CCN(c2cnn(CCOC)c(=O)c2)CC1 | inactive
53 | Cc1ccc(NC(=O)NC[C@H]2O[C@@H](CC(=O)N3CCN(c4ccccc4)CC3)[C@H](O)[C@@H]2O)cc1 | inactive
54 | CC1=C[C@@H](CN(C)CCc2ccccn2)[C@H](C(C)C)C[C@H]1Cc1nnc(-c2ccccc2F)o1 | 35.5 µM (active)
55 | O=C(CCCc1ccccc1)Nc1ccnn1C1CCN(C(=O)CCn2cncn2)CC1 | inactive
56 | O=C(NCc1cccc(F)c1)C1CN(c2ccccc2)C(=O)N1 (stereo unspecified) | inactive
57 | Cn1c([C@H]2CCN(C3CCOCC3)C2)nc2ccccc21 | inactive
58 | O=C(NC1CC1)C1CCCN(c2nc3ncccc3o2)C1 (stereo unspecified) | inactive
59 | O=C(NCCc1ccccc1)c1ccc2nnc(-c3cccc(C(F)(F)F)c3)n2c1 | 39.8 µM (active)
60 | Cc1nc2scc(CC(=O)NC(C)C)n2c(=O)c1-c1cc(C)n(-c2cccc(Cl)c2)n1 | inactive
61 | CC#CCN1C(=O)NC(CCc2ccccc2)(C2CCN(Cc3ccccc3-c3ccco3)CC2)C1=O (stereo unspecified) | inactive
